In PubChem BioAssay (EPA / NIEHS):
Inconclusive results are not listed. The source made the active and inactive calls. The calls were made as follows, unless noted: active = hit-call score of the fitted dose curve at least 0.9, where 1 is the maximum; inconclusive = response in the unintended direction; inactive = score below 0.9.

Legend:
[1] = CCTE_Padilla_ZF_144hpf_TERATOSCORE: (Legacy) CCTE's 144 Hour Post-fertilization zebrafish Assay Teratoscore, Padilla Lab (AID 2283679; active = hit-call score of the fitted dose curve at least 0.9, where 1 is the maximum; inactive = score below 0.9;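 as to AC50: zebrafish embryos with chorions exposed by immersion from 6-8 hpf to 5 dpf with daily renewal; teratogenicity score from eye scoring of death hatching and malformations at 144 hpf; higher score means more developmental defects relative to DMSO baseline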)
How it was run: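 Larvae scored by eye at 144 hpf for death, hatching and malformations after a day in clean Hanks'. Before that, daily-renewed exposure at 80 uM (0.4% DMSO, 26C) from roughly 6-8 hpf through 5 dpf, 4 embryos per chemical.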

[2] = STM_H9_OrnithineISnorm_perc: Stemina devTOX quickPredict H9 human embryonic stem cell (hESC)-based Assay for Ornithine (ORN) Metabolite Biomarker, Normalized (AID 2283712; active = hit-call score of the fitted dose curve at least 0.9, where 1 is the maximum; inactive = score below 0.9;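 also: ornithine released into spent medium during last day measured by mass spectrometry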)
How it was run: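 Metabolite endpoint from spent media of pluripotent H9 cells treated 72 h with daily re-feeding; ornithine measured by UPLC-HRMS against its 13C spike-in and referenced to the median 0.1% DMSO vehicle response.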

[3] = STM_H9_CystineISnorm_perc: Stemina devTOX quickPredict H9 human embryonic stem cell (hESC)-based Assay for Cystine (CYSS) Metabolite Biomarker, Normalized (AID 2283713; active = hit-call score of the fitted dose curve at least 0.9, where 1 is the maximum; inactive = score below 0.9)
How it was run: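 Normalized cystine level in conditioned medium from the final 24h of a 72h treatment of pluripotent H9 cells (daily media and compound renewal). Quantified by UPLC-HRMS with C13-labeled internal standard; scaled to median of 0.1% DMSO vehicle wells.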

[4] = STM_H9_OrnCyssISnorm_ratio: Stemina devTOX quickPredict H9 human embryonic stem cell (hESC)-based Assay for Ornithine (ORN):Cystine (CYSS) Ratio (AID 2283714)
How it was run: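 UPLC-HRMS of spent media: ORN/CYSS ratio of internal-standard-normalized percentages, DMSO (0.1%) baseline. Pluripotent H9 hESCs, 72h exposure, daily re-dosing with fresh media; last 24h media collected.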

[5] = Tanguay_ZF_120hpf_ActivityScore_legacy: (Legacy) Oregon State University Tanguay Lab 120 Hour Post-fertilization zebrafish Assay Score for Activity (AID 2283742)
How it was run: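 Dechorionated 5D embryos, one per well, static exposure 6–120 hpf, 28C, sealed and dark; final DMSO 0.64% (vol/vol). Brightfield binary scoring of mortality plus 18 endpoints; gain-of-signal fit versus DMSO baseline.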

[6] = tested on: Thyroperoxidase (TPO), gene 445522; experiment: CCTE_Simmons_GUA_TPO: CCTE's Guaiacol Assay for Thyroperoxidase (TPO) Inhibition, Simmons Lab (AID 2283750)
How it was run: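 Porcine thyroid microsomes (25 ug) in 200mM potassium phosphate, preincubated 30 s at 37C with compound (8 concentrations, 5 nM–87.5 uM) and 35mM guaiacol; 1mM H2O2 starts reaction. Absorbance change at 450nm over first 80 s; loss of signal versus DMSO, three replicates.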

[7] = biological target: Luciferin 4-monooxygenase (Photinus pyralis) (UniProt P08659); experiment: CCTE_Simmons_QuantiLum_inhib_2: CCTE's Firefly Luciferase Inhibition Assay, Simmons Lab (AID 2283767);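 as to AC50: potency for inhibitors that lower luciferase luminescence relative to DMSO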
Luciferin 4-monooxygenase (Photinus pyralis), sequence (P08659 whole entry, looked up): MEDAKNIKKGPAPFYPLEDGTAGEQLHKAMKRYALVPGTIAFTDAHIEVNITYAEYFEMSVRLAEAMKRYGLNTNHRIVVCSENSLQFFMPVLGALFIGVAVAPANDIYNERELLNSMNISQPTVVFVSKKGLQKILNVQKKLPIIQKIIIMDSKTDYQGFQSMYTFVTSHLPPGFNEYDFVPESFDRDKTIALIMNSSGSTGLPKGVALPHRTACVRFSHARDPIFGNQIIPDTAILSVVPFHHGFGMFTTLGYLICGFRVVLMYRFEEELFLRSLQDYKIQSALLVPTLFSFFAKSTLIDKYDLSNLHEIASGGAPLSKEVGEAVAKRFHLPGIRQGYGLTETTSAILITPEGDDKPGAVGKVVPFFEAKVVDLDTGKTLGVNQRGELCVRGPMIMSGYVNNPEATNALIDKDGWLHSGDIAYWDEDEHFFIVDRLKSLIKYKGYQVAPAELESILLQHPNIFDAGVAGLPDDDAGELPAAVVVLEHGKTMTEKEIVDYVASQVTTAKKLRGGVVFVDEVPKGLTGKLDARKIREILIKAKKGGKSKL
How it was run: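 Eight-point titrations of each chemical, 5 nM–87.5 uM final in 0.5% DMSO, were run in three biological replicates against recombinant luciferase for 30 min at 37C. Bioluminescence signal loss, read on reagent injection, gave the inhibition endpoint.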

[8] = CEETOX_H295R_MTT_cell_viability: Viability Assessment in the CeeTox HT-H295R MTT Assay (AID 2283718; active = hit-call score of the fitted dose curve at least 0.9, where 1 is the maximum; inactive = score below 0.9;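 as to AC50: curve fitted both ways so AC50 may mark viability loss or gain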)
How it was run: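 Human H295R adrenal cells, prestimulated 48 h with 10 uM forskolin, were exposed 48 h to chemicals in 0.1% DMSO. Viability was measured in the same wells by MTT (0.5 mg/ml, 4 h, 37 C), absorbance 570/650 nm, as percent of controls.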

[9] = read-out: Cytochrome P450 (CYP24A1_1), CYP24A1 (gene 1591); experiment: LTEA_HepaRG_CYP24A1_1: Life Technologies and Expression Analysis (LTEA) Assay for Cytochrome P450 (CYP24A1_1) using HepaRG (AID 2283671; active = hit-call score of the fitted dose curve at least 0.9, where 1 is the maximum; inactive = score below 0.9); conditions: mRNA level, 48 h; actives raise or lower the signal
How it was run: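 Readout is CYP24A1 transcript level by qRT-PCR, normalized to three housekeeping genes, with gain or loss of signal fitted against 0.5% DMSO. Human HepaRG cells received compound for 48 h at up to 100 uM.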

**Q.** For `On1ccccc1=S`, which AC50 [1] is on record?
**A.** 27.7 µM (active)

**Q.** What about the AC50 [2] of the same compound?
**A.** 8.49 µM (active)

**Q.** What about the AC50 [3] of the same compound?
**A.** 5.86 µM (active)

**Q.** What about the AC50 [4] of the same compound?
**A.** 7.94 µM (active)

**Q.** And the outcome [5]?
**A.** inactive

**Q.** What about the AC50 [6] of the same compound?
**A.** 85.9 µM (active)

**Q.** What about the AC50 [7] of the same compound?
**A.** 9 µM (active)

**Q.** What does the source list for `O=C(NS(=O)(=O)/C=C/c1ccccc1)c1ccc(F)cc1Cl`?
**A.** outcome [1]: inactive; AC50 [8]: 11.2 µM (active); outcome [5]: inactive

**Q.** For `O=C(O)c1cccc(Oc2ccccc2)c1`, which outcome [9] is on record?
**A.** inactive

**Q.** What about the AC50 [1] of the same compound?
**A.** 65.2 µM (active)

**Q.** And the outcome [5]?
**A.** inactive

**Q.** Which results are given for `COc1ccc2sc(C(=O)Nc3nnn[nH]3)c(OC(C)C)c2c1`?
**A.** AC50 [1]: 34.4 µM (active); AC50 [2]: 1.33 µM (active); AC50 [3]: 1.65 µM (active); AC50 [4]: 1.52 µM (active); outcome [5]: inactive

**Q.** Which results are given for `CC(C)=CCCC(C)CCO` (centres undefined)?
**A.** outcome [5]: inactive; outcome [7]: inactive

**Q.** With `COC(=O)c1ccccc1O` as the compound, how does the outcome [5] read?
**A.** inactive

**Q.** What does the source list for `CC(C)=CCC/C(C)=C\CO`?
**A.** outcome [8]: inactive; outcome [5]: inactive; outcome [7]: inactive

**Q.** Which outcome [5] does the source give for `C1N2CN3CN1CN(C2)C3` here?
**A.** inactive

**Q.** Which outcome [5] does the source give for `Nc1cccc(N)c1` here?
**A.** inactive

**Q.** For `C[C@](N)(Cc1ccc(O)c(O)c1)C(=O)O`, which outcome [8] is on record?
**A.** inactive

**Q.** What about the outcome [5] of the same compound?
**A.** inactive

**Q.** What about the AC50 [7] of the same compound?
**A.** 53.8 µM (active)

**Q.** Which outcome [5] does the source give for `CCOCCOCCOCCO` here?
**A.** inactive

**Q.** Which outcome [8] does the source give for `CC(C)(O)c1coc(S(=O)(=O)NC(=O)Nc2c3c(cc4c2CCC4)CCC3)c1` here?
**A.** inactive

**Q.** What about the outcome [5] of the same compound?
**A.** inactive

**Q.** And the outcome [7]?
**A.** inactive

**Q.** Which outcome [5] does the source give for `CCCC(=O)OCC` here?
**A.** inactive

**Q.** Which outcome [5] does the source give for `O=C1OC(=O)C2C3C=CC(C3)C12` (centres undefined) here?
**A.** inactive

**Q.** For `CC(=O)c1ccc2c(c1)[C@H](NC(=O)c1ccc(F)cc1)[C@@H](O)C(C)(C)O2`, which outcome [5] is on record?
**A.** inactive

**Q.** With `CC(=O)OC[C@H]1O[C@@](COC(C)=O)(O[C@H]2O[C@H](COC(C)=O)[C@@H](OC(C)=O)[C@H](OC(C)=O)[C@H]2OC(C)=O)[C@@H](OC(C)=O)[C@@H]1OC(C)=O` as the compound, how does the outcome [5] read?
**A.** inactive

**Q.** Which outcome [8] does the source give for `COC(=O)c1c(Cl)c(Cl)c(C(=O)OC)c(Cl)c1Cl` here?
**A.** inactive

**Q.** What about the outcome [5] of the same compound?
**A.** inactive

**Q.** Which outcome [5] does the source give for `COCCOc1cc2cc(C(=O)NC3CCN(C(C)C)CC3)n(CC(=O)Nc3ccc(Cl)cn3)c2cn1` here?
**A.** inactive

**Q.** Which results are given for `CCCCCCCCO`?
**A.** outcome [8]: inactive; outcome [5]: inactive

**Q.** What does the source list for `CCCCC(CC)COC(=O)c1ccc(C(=O)OCC(CC)CCCC)cc1` (centres undefined)?
**A.** outcome [8]: inactive; outcome [5]: inactive

**Q.** With `O=C(O)CC(O)C(=O)O` (centres undefined) as the compound, how does the outcome [5] read?
**A.** inactive

**Q.** For `O=C(O)CCN(C1(C(=O)NO)CCCC1)S(=O)(=O)c1ccc(Oc2ccc(F)cc2)cc1`, which outcome [5] is on record?
**A.** inactive

**Q.** And the outcome [7]?
**A.** inactive

**Q.** For `CC(O)CN(CCN(CC(C)O)CC(C)O)CC(C)O` (centres undefined), which outcome [5] is on record?
**A.** inactive

**Q.** Which outcome [5] does the source give for `CC[C@H]1OC(=O)[C@H](C)[C@@H](O[C@H]2C[C@@](C)(OC)[C@@H](O)[C@H](C)O2)[C@H](C)[C@@H](O[C@@H]2O[C@H](C)C[C@H](N(C)C)[C@H]2O)[C@](C)(O)C[C@@H](C)C(=O)[C@H](C)[C@@H](O)[C@]1(C)O` here?
**A.** inactive

**Q.** Which outcome [8] does the source give for `Cc1ccc(O)cc1` here?
**A.** inactive

**Q.** And the outcome [5]?
**A.** inactive

**Q.** Which outcome [5] does the source give for `Cc1ccc(S(=O)(=O)O)cc1C` here?
**A.** inactive

**Q.** What does the source list for `CCNc1ccccc1`?
**A.** outcome [5]: inactive; outcome [6]: inactive; outcome [7]: inactive

**Q.** Which outcome [5] does the source give for `O=C(O)c1cc(N=Nc2ccc(S(=O)(=O)Nc3ccccn3)cc2)ccc1O` here?
**A.** inactive

**Q.** With `CCn1nc(Cc2ccccc2)cc1C1CCN(C[C@H]2C[C@H](N(C)[C@@H](C(=O)O)C(C)C)C[C@@H]2c2cccc(F)c2)CC1` as the compound, how does the outcome [5] read?
**A.** inactive

**Q.** And the outcome [7]?
**A.** inactive

**Q.** For `CNS(=O)(=O)c1cc(C(=O)N2CCC(CCN3C4CCC3CC(n3c(C)nc5ccccc53)C4)(c3cccc(F)c3)CC2)c(Cl)cc1F` (centres undefined), which outcome [8] is on record?
**A.** inactive

**Q.** And the outcome [5]?
**A.** inactive

**Q.** With `C1=CCCC=CCCC=CCC1` as the compound, how does the outcome [5] read?
**A.** inactive

**Q.** Which outcome [5] does the source give for `O=C1CCCCCN1` here?
**A.** inactive

**Q.** For `CCOCCO`, which outcome [5] is on record?
**A.** inactive

**Q.** With `Cc1ccc(C)c(O)c1` as the compound, how does the outcome [5] read?
**A.** inactive
